PABP FP inh: PABP poly(A) RNA binding inhibitors, primary screen, biochemical, fluorescence polarization, uHTS; Polyadenylate-binding protein 1 (Homo sapiens), P11940; inhibition, % at 35 µM; 290,000 tested, 1% active;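 also: calls also rest on retests at 20 µM and on dose response follow-up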
PERK inh: block of dimerizer-induced PERK translation repression, primary screen, PERK inhibitor project, CHO PERK-DD cells, SEAP luminescence, HTS | inhibition, % at 5.6 µM | 220,000 tested, 0.17% active | Eukaryotic translation initiation factor 2-alpha kinase 3 (Homo sapiens), Q9NZJ5 | CHO PERK-DD fusion, SEAP luminescence translation reporter | AID 1416, 2008;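 active = inhibition above the mean inhibition of all tested compounds plus 3 SD, set separately per screening campaign, cut at about 2.9% in these data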;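 also: PERK kinase domain activated by AP20187 dimerizer at 100 nM; 0% = DMSO with dimerizer and 100% = rapamycin at 8.4 µM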
M18AAP inhibitor: PfM18AAP inhibitors, malaria aminopeptidase, primary screen, biochemical, QFRET, recombinant enzyme | M18 aspartyl aminopeptidase (Plasmodium falciparum 3D7) | H-Glu-NHMec fluorogenic cleavage | inhibition, % at 7.35 µM | 290,000 tested, 1.2% active | AID 1822, 2009;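 active = inhibition above the campaign mean inhibition over all tested compounds plus 3 SD, cut at about 28% in these data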;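 also: 0% = plate median of test compound wells and 100% = 2 mM ZnCl2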
eIF4E 4G PPI: eIF4E–eIF4G protein interaction inhibitors, primary screen, biochemical, uHTS, TR-FRET, eIF4GI fragment; 220,000 tested, 0.37% active; Eukaryotic translation initiation factor 4E (Mus musculus) + Eukaryotic translation …; TR-FRET eIF4E-eIF4GI(517-606) binding, 2 h; AID 782, 2007; inhibition, % at 21.7 µM;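 active = inhibition above about 30%, limit read from the data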;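 also: 0% = full FRET control wells and 100% = background wells lacking eIF4GI fragment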
eIF4H inh: human eIF4H binding inhibitors, primary screen, translation initiation inhibitor project, biochemical, uHTS, fluorescence polarization. Eukaryotic translation initiation factor 4H (Homo sapiens), Q15056. eIF4H fluorescence polarization binding assay. inhibition, % at 35 µM. 290,000 tested, 0.94% active. AID 2012, 2009;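 also: calls also rest on retests at 20 µM and on dose response follow-up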
PABP1 MLLE inh: inhibitors of PABP1 MLLE–PAM2 peptide binding, primary screen, biochemical, fluorescence polarization, FITC-PAM2, GST-MLLE. AID 588489, 2011. 360,000 tested, 0.36% active. Polyadenylate-binding protein 1 (Homo sapiens), P11940. inhibition, % at 20 µM; in the data active = inhibition above about 35%, passing the limit was not always enough;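 also: plate controls were DMSO wells with GST-MLLE for no effect and wells lacking GST-MLLE protein for full effect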
* marks the source's active call; other numbers are inactive results; ? = inconclusive; . = no result shown; + = active, no number; [ ] = another dose, or the depositor's remark. Sampled rows, rich in hits. Any-hit rate of the full collection: about 2.4%. Unless noted, no rule for the calls is given here.

SMILES	PABP FP inh	PERK inh	M18AAP inhibitor	eIF4E 4G PPI	eIF4H inh	PABP1 MLLE inh
COC(=O)C1C2OC(C(Br)C2Br)C1C(=O)OC (stereo unspecified)	.	.	.	.	.	22.4
COc1ccc(NC(=O)c2ccc(-n3cncn3)c([N+](=O)[O-])c2)cc1	92.5*	0.4	6.4	-1.9	9.9	9.3
CC(C)[C@@H](CO)N(C)S(=O)(=O)c1ccccc1Br	.	.	.	.	.	0.9
CCOC(=O)c1c(CSc2ccc(C)cc2)n(C)c2cc(Br)c(O)c(CN(C)C)c12	6.5	-0.2	2.4	8.9	18.3	99.6*
CNC(=O)c1c(N)sc2c1CCCCC2	128.2*	-0.2	21.8	-7.2	123.8*	.
CCC(C)C(=O)N1c2ccccc2C(=C2SC(C(=O)OC)=C(C(=O)OC)S2)C(=S)C1(C)C (stereo unspecified)	7.0	-0.1	-3.8	1.1	-8.2	46.0*
Cc1c(/C=C(\C#N)c2nn(-c3ccccc3)c(N)c2C#N)c2ccccc2n1Cc1ccc(F)cc1	68.5*	-0.4	5.0	-6.6	51.6*	-38.6
CCn1c(CN(C)c2ccccc2)nc2ccccc21	-0.9	.	-0.2	.	-10.3	2.0
COc1ccc(-c2ccc(SCC(=O)Nc3nnc(C)s3)nn2)cc1	13.9*	0.7	2.9	2.2	54.8*	-6.8
Cc1ccc(/C=C/C(=O)c2ccccc(=O)c2O)cc1C	+	-0.5	17.6	21.1	66.1*	-9.7
CCOC(=O)C1=C(C)c2ccccc2N(S(=O)(=O)C(F)(F)F)C1C(=O)OCC (stereo unspecified)	.	.	.	.	.	-0.2
CC(O)CC(=O)OC[C@]12CC[C@H]3[C@@](C)(CC[C@H]4C(C)(C)CCC[C@]34C)[C@@H]1CC(C1=CC(=O)OC1O)O2 (stereo partly specified)	.	.	.	.	.	-1.1
O=C(NC(=S)Nc1ccccc1O)c1ccccc1Cl	-5.9	0.0	0.2	-0.9	0.8	43.9*
CN1CCc2c(C#N)c(N3CCCCC3)nc(NCc3ccccc3)c2C1	53.2*	-1.5	9.0	.	73.6*	47.3
COc1cccc(CNC(=O)CCC2CCCN(C(=O)c3cccc4c(C)c(C)[nH]c34)C2)c1 (stereo unspecified)	+	-0.3	-9.7	3.0	66.5*	7.8
COc1ccc2c(c1)C(c1ccc([N+](=O)[O-])cc1)=NNC(c1ccco1)=N2	-0.3	-0.6	-0.1	-0.6	0.4	13.2
COc1ccc(NC(=O)Nc2sc(NS(=O)(=O)c3ccccc3)nc2C)cc1	21.0	0.8	2.9	-2.5	-4.0	40.3*
CCCCCCN1C[C@H](n2cc(COC(=O)c3ccccc3)nn2)[C@@H](O)C[C@@H]1c1ccc(C)cc1	.	.	.	.	.	-7.3
N=c1n(CCN2CCCC2)c2ccccc2n1CC(O)c1ccco1 (stereo unspecified)	28.0	-0.1	-22.0	3.8	17.3	44.0*
CCN(CC)c1ccc(/C=N/N2CCN(c3ccccn3)CC2)cc1	0.6	3.0*	4.6	12.3	-7.1	-3.5
CN(C)S(=O)(=O)c1ccc(N2CCCC2)c(C(=O)Nc2nc3ccc(F)cc3s2)c1	61.7*	-0.3	-0.3	-3.0	+	4.1
Cn1c(=O)c2c([nH]c(=S)n2Cc2ccc(Cl)cc2)n(C)c1=O	16.2	.	29.8*	.	-17.9	-41.8
Cc1cccc(-n2nnnc2SCC(=O)c2cc(C)n(Cc3ccco3)c2C)c1	29.4	-0.3	2.6	-3.2	58.1*	-93.0
O=C(CN1C(=O)S/C(=C\c2ccc(-c3cc(C(=O)O)ccc3Cl)o2)C1=O)Nc1ccc2c(c1)OCO2	38.1*	.	1.7	.	67.7*	6.0
CC(=O)NC1C(=O)N(CCN2CCOCC2)c2ccc(Cl)cc21 (stereo unspecified)	8.9	.	21.9	.	-13.8	1.8
SMILES	PABP FP inh	PERK inh	M18AAP inhibitor	eIF4E 4G PPI	eIF4H inh	PABP1 MLLE inh
O=C1CCC(=O)N1c1nc2nc(-c3ccccc3)cc(=O)n2[nH]1	-1.6	1.3	8.9	9.7	10.2	-3.2
CC1=CC2=NC(=O)/C(=C\c3cc(C)n(-c4ccccc4)c3C)C(=N)N2O1	-2.6	1.8	2.4	80.3*[fluorescence artefact?]	30.5	0.4
CC(=O)NCc1c(Cl)cccc1-n1cccc1	-0.8	3.3*	-2.0	3.4	-4.5	1.3
COc1ccc(CCn2c(C(C)C)nc3oc4ccccc4c(=O)c3c2=O)cc1	2.3	-1.9	-3.9	2.3	0.4	-3.9
COc1ccc(NC(=O)c2ccc(-n3cncn3)c([N+](=O)[O-])c2)cc1OC	.	.	.	.	.	9.1
Cc1ccc2c(c1)COc1c3ccc(C(=O)NC(C)C)cc3nn1-2	-0.3	.	.	0.5	4.8	0.0
O=C(/C=C/c1ccc([N+](=O)[O-])cc1)c1ccco1	6.9	.	27.7	.	-3.9	-2.4
CC1(OC(=O)C2CCCC2)C(=O)C=C2C=C(c3ccsc3)N(CCCCO)C=C2C1=O (stereo unspecified)	36.8	.	.	-5.4	48.7	2.1
CCOC(=O)c1c(N)sc(C(=O)Nc2ccccc2)c1C	-3.4	0.1	-7.5	-2.8	-5.3	33.8
CC(=O)Nc1ccc2c(c1)OCO2	-0.5	0.9	4.3	-0.1	-10.0	-6.1
COc1ccc(C2NC(=O)NC(C)=C2[N+](=O)[O-])cc1OC (stereo unspecified)	5.2	0.8	-1.1	3.3	-4.4	-5.1
O=C(O)c1cc(S(=O)(=O)Nc2ccc3oc(=O)sc3c2)ccc1O	5.1	2.0	50.9*	-0.7	3.5	.
O=C(NCc1ccco1)c1c2c(nc3ccccc13)CCC2	82.5*	0.5	10.1	.	89.1*	5.7
O=C(COC(=O)CCc1c[nH]c(=O)[nH]1)Nc1cccc(Cl)c1	35.1	1.4	4.5	0.9	16.2	39.3*
COc1c(S(=O)(=O)NCCCN2CCOCC2)ccc(Cl)c1Cl	3.2	-0.3	-3.2	86.2*	-0.6	44.6*
CC1CN(Cc2nc3c(c(=O)n(C)c(=O)n3C)n2CC(=O)c2ccccc2)CC(C)O1 (stereo unspecified)	4.3	-1.9	-8.8	-1.0	3.3	9.4
CCOC(=O)C(=Cc1ccc(Br)cc1)C(=O)OCC	10.1	-1.3	12.4	3.8	0.3	5.3
NS(=O)(=O)c1cc(C(=O)NC2CCSc3ccccc32)ccc1Cl (stereo unspecified)	90.0*	.	3.1	.	106.0*	11.3
CC1CCCC(NC(=O)COC(=O)COc2ccc(C#N)cc2)C1C (stereo unspecified)	.	.	.	.	.	-7.6
CCOc1ccc(S(=O)(=O)N(CC(=O)N/N=C/c2ccc(-c3ccc([N+](=O)[O-])cc3)o2)c2ccccc2)cc1	22.1*	-0.2	5.9	16.0	78.8*	-30.8
S=c1[nH]nc(-c2ccccc2Cl)n1CC1CCCO1 (stereo unspecified)	-1.6	0.3	5.2	2.7	-7.6	-15.0

Compound activity: PubChem BioAssay, several laboratories
